Compounds with a hit are over-represented: about 11% of the library has one in this group of screens.
NIH3T3 tox: cytotoxic compounds in NIH 3T3 cells | NIH 3T3 viability, CellTiter-Glo ATP luminescence, 48-72 h | Potency, µM (series often up to 96.7 µM), inactives show top-dose activity change, negative = cytotoxicity, most hits filed as inhibitors | 4.3% of 94,000 active | AID 1345082; note: % is set by controls: 0 for no effect and ±100 for the full control effect; nearly all actives have a fitted effect of over 55% in size
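Viability of NIH 3T3 cells after 48 or 72 hr compound treatment at 37 °C was assessed by CellTiter-Glo, with luminescence imaged following a 10 min room-temperature step.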
FLuc inh: inhibitors of firefly (Photinus pyralis) luciferase. purified P. pyralis luciferase, luminescence, biochemical. Potency, µM (top dose mostly 115 µM), usual class: inhibitors. 2.5% of 76,000 active. P08659; note: % is set by controls: 0 for no effect and ±100 for the full control effect; nearly all actives have a fitted effect of over 65% in size
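Cell-free enzyme assay, 10nM P. pyralis luciferase, luciferin and ATP each at 10uM. Inhibition profiled over a 6-point titration, read as luminescence.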
HEK293 tox: HEK 293 cell cytotoxicity. HEK 293 viability, ATP luminescence (CellTiter-Glo), 48-72 h. Potency, µM (titrated, usually from 115 µM), for the others: at the top dose activity change, negative = cytotoxicity, actives largely listed as inhibitors. 6.6% of 94,000 active. AID 1345083; note: % is set by controls: 0 for no effect and ±100 for the full control effect; nearly all actives have a fitted effect of over 60% in size
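Luminescence from cellular ATP, measured with CellTiter-Glo, indicates HEK 293 viability. Cells plated at 250 cells/well are treated with compound for 48 or 72 hr at 37 degree Celsius before reagent addition.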
hNpr1 antagonist: blocks ANP-stimulated signaling of human Npr1 receptor | P16066 | HEK293 hNpr1 GloSensor cGMP, ANP-stimulated luminescence | Potency, µM (titrated, usually from 46.3 µM), inactives show top-dose activity change, negative = inhibition, usual class: inhibitors | 1.6% of 76,000 active | AID 1347048; calls by dose curve; note: % is set by controls: 0 for no effect and ±100 for the full control effect; nearly all actives have a fitted effect of over 60% in size
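HEK293 cells stably expressing human Npr1 and cGMP GloSensor pGS-40F, loaded 2 h with 2% GloSensor reagent, given compound 30 min at room temperature. Luminescence read before and 20 min after 0.1 nM hNppA.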
NPR1 antag cnf: hNpr1 antagonism, confirmation assay. 76% of 1,400 active. Potency, µM (titrated, usually from 57.6 µM), for inactives: top-dose activity change, negative = inhibition, most hits filed as inhibitors. HEK293 hNpr1 cGMP GloSensor luminescence, ANP-stimulated. AID 1347044. shares compounds with hNpr1 antagonist; calls by dose curve; note: nearly all actives have a fitted effect of over 70% in size
Npr2 selectivity: selectivity test of Npr1 antagonists against human Npr2 | shares compounds with hNpr1 antagonist | HEK293 hNpr2 GloSensor cGMP luminescence, CNP-stimulated | Potency, µM (doses to about 57.6 µM), inactives show at the highest dose activity change, negative = inhibition, most hits filed as inhibitors | 67% of 1,400 active | AID 1347046; calls by dose curve; note: nearly all actives have a fitted effect of over 70% in size
Target sequence (P20594 whole entry, looked up): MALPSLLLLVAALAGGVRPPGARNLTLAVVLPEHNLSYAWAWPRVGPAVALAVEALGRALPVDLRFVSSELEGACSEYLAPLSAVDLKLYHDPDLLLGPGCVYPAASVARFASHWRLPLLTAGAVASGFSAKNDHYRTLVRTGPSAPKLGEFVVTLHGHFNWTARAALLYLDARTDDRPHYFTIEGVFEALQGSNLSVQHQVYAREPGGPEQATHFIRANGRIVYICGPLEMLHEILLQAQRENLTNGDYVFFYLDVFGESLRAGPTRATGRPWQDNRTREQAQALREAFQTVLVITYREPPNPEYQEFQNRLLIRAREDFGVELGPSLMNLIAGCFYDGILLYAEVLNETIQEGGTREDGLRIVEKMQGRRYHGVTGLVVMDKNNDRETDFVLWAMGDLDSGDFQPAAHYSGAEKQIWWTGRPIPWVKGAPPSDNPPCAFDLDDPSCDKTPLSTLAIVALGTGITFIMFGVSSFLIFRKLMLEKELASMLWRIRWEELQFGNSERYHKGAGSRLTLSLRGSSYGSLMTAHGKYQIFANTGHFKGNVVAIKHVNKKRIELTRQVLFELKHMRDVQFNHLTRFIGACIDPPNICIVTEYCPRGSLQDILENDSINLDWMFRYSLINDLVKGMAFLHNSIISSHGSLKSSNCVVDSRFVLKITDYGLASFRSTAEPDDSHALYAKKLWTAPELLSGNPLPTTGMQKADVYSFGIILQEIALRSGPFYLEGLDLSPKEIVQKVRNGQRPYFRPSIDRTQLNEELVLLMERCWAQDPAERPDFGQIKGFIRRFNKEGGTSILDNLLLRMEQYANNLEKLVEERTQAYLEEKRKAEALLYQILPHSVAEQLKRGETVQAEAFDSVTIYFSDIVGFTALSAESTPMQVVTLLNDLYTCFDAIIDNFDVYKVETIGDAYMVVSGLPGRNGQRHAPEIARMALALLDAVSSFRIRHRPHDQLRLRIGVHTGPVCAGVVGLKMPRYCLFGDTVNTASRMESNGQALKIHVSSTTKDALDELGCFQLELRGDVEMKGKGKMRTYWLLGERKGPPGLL
FLuc inh counter: counter-screen for Npr1 antagonists: firefly luciferase inhibitors; shares compounds with hNpr1 antagonist; purified FLuc enzyme, luminescence, Km substrate; Potency, µM (highest dose often 57.6 µM), inactives show at the highest dose activity change, negative = inhibition, hits mostly inhibitors; 0.7% of 1,400 active; AID 1347047; note: 0% is about no effect
GloSensor ctrl: reduces cGMP signal in GloSensor control cells; shares compounds with hNpr1 antagonist; HEK293 GloSensor cGMP, SNP-stimulated, luminescence; Potency, µM (top dose mostly 57.6 µM), for inactives: top-dose activity change, negative = inhibition, usual class: inhibitors; 69% of 1,400 active; AID 1347051; calls by dose curve; note: % is set by controls: 0 for no effect and ±100 for the full control effect; nearly all actives have a fitted effect of over 70% in size
Starred values were filed as active, the others as inactive; [ ] = remark or other dose. Unless noted, calls come from the whole dose curve; as a rule, active = well fitted curve in the direction sought with a large enough effect; inconclusive = small, poorly fitted or top-dose-only effect, or another doubt; inactive = no such curve, though single readings can be large; an effect the other way counts as inactive or inconclusive. Potency is the fitted concentration of half-maximal effect.

Screening Cn1cccc1C(=O)N1CC[C@H](NC(=O)Nc2ccc(F)cc2F)[C@H]1C(=O)N[C@H](Cc1ccccc1)C(N)=O returned NIH3T3 tox -6.8%, FLuc inh inactive, HEK293 tox -5.6% and hNpr1 antagonist 3.4%.
`CC(C)COC(=O)N1C[C@H](C(N)=O)[C@H]2c3ccccc3N(C)C(=O)[C@]21C` gave NIH3T3 tox inconclusive and HEK293 tox -20.1%.
For CC(C)(C)CC(=O)N1CCC2(CC1)C(=O)N(CC(=O)Nc1ccc(F)cc1)CN2c1ccccc1 the results were NIH3T3 tox inconclusive, FLuc inh inactive, HEK293 tox inconclusive and hNpr1 antagonist -1.1%.
`COc1ccccc1Nc1ccnc(N2CCCC2C(=O)NCC(F)F)n1` (stereo not given) gave NIH3T3 tox -5.8% and HEK293 tox -23.5%.
Screening COc1ccc(-c2noc(CC3CCN(C(=O)c4ccc(OC)cc4OC)CC3)n2)cc1 returned NIH3T3 tox inconclusive, FLuc inh inactive, HEK293 tox inconclusive, hNpr1 antagonist 2.82µM*, NPR1 antag cnf 3.06µM*, Npr2 selectivity 4.85µM*, FLuc inh counter -1.6% and GloSensor ctrl 3.06µM*.
For O=C(NC1CCN(c2cc(-c3ccccc3)[nH]n2)CC1)c1cc(Cl)ccc1F the results were NIH3T3 tox inconclusive, FLuc inh inactive, HEK293 tox inconclusive, hNpr1 antagonist -21.1%, NPR1 antag cnf -21.6%, Npr2 selectivity -23.4%, FLuc inh counter 2.4% and GloSensor ctrl -19.3%.
Screening Cc1nc(CN(C)C(=O)c2cc(Cn3c(C)nc4ccccc43)on2)cs1 returned NIH3T3 tox inconclusive, FLuc inh inactive, HEK293 tox inconclusive, hNpr1 antagonist 10µM*, NPR1 antag cnf 19.3µM*, Npr2 selectivity 17.2µM*, FLuc inh counter 1.2% and GloSensor ctrl 13.7µM*.
COc1c[nH]c(CN2CCCC(Nc3ccc(C(C)C)cc3)C2)cc1=O (stereo not given) was read as NIH3T3 tox inconclusive, FLuc inh inactive, HEK293 tox inconclusive, hNpr1 antagonist inconclusive, NPR1 antag cnf 21.7µM*, Npr2 selectivity 19.3µM*, FLuc inh counter -1.3% and GloSensor ctrl 21.7µM*.
For COc1cc2c(cc1OC)C(CNC(=O)c1ccc(C)cc1)N(C(=O)Nc1ccccc1F)CC2 (stereo not given) the results were NIH3T3 tox -8.9%, FLuc inh inactive, HEK293 tox inconclusive and hNpr1 antagonist -1.0%.
`N#Cc1ccc(CN2CCC3(CC2)CC(c2cccnc2)=NO3)cc1` gave NIH3T3 tox -20.1%[138 µM], FLuc inh inactive, HEK293 tox 79.4µM*, hNpr1 antagonist 22.4µM*, NPR1 antag cnf 19.8µM*, Npr2 selectivity 22.2µM*, FLuc inh counter 0.6%[86.2 µM] and GloSensor ctrl 17.7µM*.
Screening COc1ccc(CC(=O)NC2CCN(c3cc(-c4ccc(OC)cc4)[nH]n3)CC2)cc1 returned NIH3T3 tox inconclusive, FLuc inh inactive, HEK293 tox inconclusive, hNpr1 antagonist -25.3%, NPR1 antag cnf inconclusive, Npr2 selectivity inconclusive, FLuc inh counter -0.4% and GloSensor ctrl -27.3%.
For N#Cc1cccc(C(=O)N2CCC(n3cc(-c4nc(-c5ccccc5)no4)nn3)CC2)c1 the results were NIH3T3 tox -34.1%, FLuc inh inactive, HEK293 tox inconclusive and hNpr1 antagonist -25.1%.
Screening CNC(=O)c1cc(C)nc2onc(C3CCCN3C(=O)c3ccccc3C)c12 (stereo not given) returned NIH3T3 tox -20.0%[138 µM] and HEK293 tox -17.1%[172 µM].
Cc1ncoc1C(=O)N1CCC([C@H]2[C@@H](Oc3ccccc3)CN2C(C)C)CC1 was read as NIH3T3 tox -23.8% and HEK293 tox -18.1%.
`Cc1ccc(C)c(CN2C(=O)NC3(CCN(C(=O)Cc4cccc(F)c4)CC3)C2=O)c1` gave NIH3T3 tox inconclusive, FLuc inh inactive, HEK293 tox inconclusive, hNpr1 antagonist inconclusive, NPR1 antag cnf inconclusive, Npr2 selectivity inconclusive, FLuc inh counter 3.0% and GloSensor ctrl inconclusive.
`COc1ccc([C@@H]2CN(c3nnnn3-c3ccccc3)C[C@H]2NC(C)=O)cc1` gave NIH3T3 tox -20.1%, FLuc inh inactive, HEK293 tox -22.4%, hNpr1 antagonist inconclusive, NPR1 antag cnf inconclusive, Npr2 selectivity inconclusive, FLuc inh counter 1.3% and GloSensor ctrl 1.8%.
`COC(=O)CNC(=O)c1ccc2nnc(-c3ccc(C(F)(F)F)cc3)n2c1` gave NIH3T3 tox -19.0% and HEK293 tox -10.0%.
O=C(c1ccc(F)c(F)c1)N1CCN(C(=O)c2nnn3c2COC(c2ccc(Cl)cc2)C3)CC1 (stereo not given) was read as NIH3T3 tox inconclusive, FLuc inh inactive, HEK293 tox -46.0%, hNpr1 antagonist 12.6µM*, NPR1 antag cnf 21.7µM*, Npr2 selectivity 21.7µM*, FLuc inh counter 7.7% and GloSensor ctrl 19.3µM*.
`O=C1NC2(CCN(C(=O)c3ccccn3)CC2)Oc2ccccc21` gave NIH3T3 tox 1.1%[138 µM], FLuc inh inactive, HEK293 tox -5.2%[172 µM] and hNpr1 antagonist 0.0%[70.6 µM].
O=C(CCCc1ccccc1)N1CCC(Cc2nc(-c3ccc(F)cc3)no2)CC1 was read as NIH3T3 tox inconclusive, FLuc inh inactive, HEK293 tox inconclusive, hNpr1 antagonist 7.94µM*, NPR1 antag cnf 10.9µM*, Npr2 selectivity 12.2µM*, FLuc inh counter 3.1% and GloSensor ctrl 10.9µM*.
Screening COCc1cc(=O)n(CC(=O)Nc2cccc(OC)c2)c(N2CCOCC2)n1 returned NIH3T3 tox -10.5%, FLuc inh inactive, HEK293 tox 0.9% and hNpr1 antagonist -0.4%.
`COc1ccc2ccc(OCc3nc(C(=O)N4CCNC(=O)C4C)co3)cc2c1` (stereo not given) gave NIH3T3 tox inconclusive, FLuc inh inactive, HEK293 tox inconclusive, hNpr1 antagonist 11.2µM*, NPR1 antag cnf 24.3µM*, Npr2 selectivity 21.7µM*, FLuc inh counter -5.1% and GloSensor ctrl 21.7µM*.
Screening COc1ccc(C(=O)N2CCC3(CC2)OC(=O)N(Cc2csc(C)n2)C3(C)c2ccccc2)cn1 (stereo not given) returned NIH3T3 tox inconclusive, FLuc inh inactive, HEK293 tox 3.4% and hNpr1 antagonist 2.7%.
